From PubChem
The sample as a whole holds a higher share of hits than the screen did.
HEK293 cAMP cs: raises cAMP in parental HEK293 cells, TSHR agonist counter-screen; parental HEK293 CNG cAMP sensor, membrane potential fluorescence; Potency, µM (titrated, usually from 57.1 µM), for inactives: at the top dose activation, hits mostly activators; hit rate 2.5% among 73,000; further: potency means the concentration at half of the fitted maximal effect; % of control where 0% means no effect; nearly all actives have a fitted effect of over 55% in size
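Parental HEK 293 cells stably expressing a cAMP-gated CNG channel were loaded with membrane potential dye containing 100 uM RO 20-1724 for 60 min. Compound added for 30 min; depolarization read as fluorescence intensity at 590 nm.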
TSHR agonist: activates the human thyroid stimulating hormone receptor | P16473 | HEK293-CNG-TSHR cells (CNG channel as cAMP sensor), membrane potential dye, cAMP | Potency, µM (series often up to 57.1 µM), for inactives: at the highest dose activation, hits mostly activators | hit rate 0.48% among 73,000 | AID 926; active means well fitted activation curve with a large enough effect in the main read-out, with a control signal flat, not every such curve was filed as active; inconclusive means small, poorly fitted or top-dose-only effect, or a change in a side signal; inactive means no such curve, though single readings can be large or run the other way; % of control where 0% means no effect;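 further: the control signal comes from parental cells without the receptor; potency means the concentration at half of the fitted maximal effect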
Target sequence (P16473 whole entry, looked up): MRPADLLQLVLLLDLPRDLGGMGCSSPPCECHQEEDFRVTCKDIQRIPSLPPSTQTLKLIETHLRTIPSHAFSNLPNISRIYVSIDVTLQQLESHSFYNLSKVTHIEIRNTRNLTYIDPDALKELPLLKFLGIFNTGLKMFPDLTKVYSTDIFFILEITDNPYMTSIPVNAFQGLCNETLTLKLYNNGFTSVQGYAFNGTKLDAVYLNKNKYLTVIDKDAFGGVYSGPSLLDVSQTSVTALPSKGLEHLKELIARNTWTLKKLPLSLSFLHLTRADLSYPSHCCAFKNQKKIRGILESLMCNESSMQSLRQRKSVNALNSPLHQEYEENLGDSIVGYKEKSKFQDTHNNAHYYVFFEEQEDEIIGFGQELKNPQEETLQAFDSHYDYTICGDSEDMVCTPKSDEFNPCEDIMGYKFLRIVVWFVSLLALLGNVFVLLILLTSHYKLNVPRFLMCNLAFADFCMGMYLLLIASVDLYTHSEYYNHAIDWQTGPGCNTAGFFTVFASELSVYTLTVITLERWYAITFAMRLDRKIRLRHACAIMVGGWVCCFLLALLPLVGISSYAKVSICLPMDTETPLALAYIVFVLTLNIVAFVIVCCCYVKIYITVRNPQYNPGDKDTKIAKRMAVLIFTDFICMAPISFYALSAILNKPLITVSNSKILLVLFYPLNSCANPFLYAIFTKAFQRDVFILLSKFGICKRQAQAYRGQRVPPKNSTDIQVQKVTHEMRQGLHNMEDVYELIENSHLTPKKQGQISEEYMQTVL
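HEK 293 cells stably expressing TSHR and a cAMP-gated CNG channel; parental CNG-only cells as counterscreen. Cells preloaded 60 min with membrane potential dye plus 100 uM RO 20-1724, then compound 30 min; fluorescence read at 590 nm.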
Peg3 imprint: induces erasure of genomic imprints in mouse ES cells. mouse ES Peg3-LacZ reporter, beta-gal luminescence, 40 h. Potency, µM (series often up to 60.7 µM), inactives show at the highest dose activity change, positive = activation, actives largely listed as activators. hit rate 0.02% among 110,000. AID 1948; further: potency means the concentration at half of the fitted maximal effect
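Readout: BetaGlo luminescence (5 min, room temp) for LacZ from the normally silent maternal Peg3 allele in female Peg3LacZ-Neo ES cells. Cells 300/well, 40 h, 37C, 5% CO2. Data normalized per plate to negative controls.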
HEK293 cAMP cnt: raises cAMP in parental HEK293 cells lacking TSH receptor | 150 tested, under 10 active | parental HEK293 CNG biosensor, cAMP membrane potential fluorescence | shares compounds with TSHR agonist | activity change, negative = inhibition, % at 32.9 µM
The depositor's hits bear a star; u = inconclusive; x = no result shown; [ ] = another dose, or the depositor's remark. Unless noted, the call rests on the fitted dose curve; in most records, active means well fitted curve in the direction sought with a large enough effect; inconclusive means small, poorly fitted or top-dose-only effect, or another doubt; inactive means no such curve, though single readings can be large; an effect the other way counts as inactive or inconclusive.

SMILES	HEK293 cAMP cs	TSHR agonist	Peg3 imprint	HEK293 cAMP cnt
O=C(Nc1ccc(F)cc1)C1CCCCC1	12%	11%	-18%	x
Cc1cccc(N2CC(C)Cn3c2nc2c3c(=O)n(CC(=O)O)c(=O)n2C)c1 (centres undefined)	x	x	-7%[10.9 µM]	x
CC(C)CC(=O)Nc1cccc(-c2cn3ccsc3n2)c1	0%	16µM*	-11%	-9
CCOc1ccc(Nc2oc(-c3ccc(COc4ccccc4C)o3)nc2C#N)cc1	x	x	-11%[10.9 µM]	x
O=C(Nc1ccc2c(c1)OCO2)C1CC(c2ccccc2Cl)=NO1 (centres undefined)	8%	8%	-15%	x
O=C1C2C3C=CC(C3=C3CCCCC3)C2C(=O)N1c1ccccc1 (centres undefined)	27%	24%	-28%	x
CCc1ccccc1N1CC(c2nc3ccccc3n2CC(C)C)CC1=O (centres undefined)	x	x	-12%[10.9 µM]	x
CCOc1ccc(N(CC(=O)NCc2cccs2)S(=O)(=O)c2c(C)noc2C)cc1	6%	32µM*	-16%	10
C=CCn1c(SCC(=O)NCc2ccc3c(c2)OCO3)nnc1C1COc2ccccc2O1 (centres undefined)	28%	12%	-8%	x
COc1ccc(C)cc1NC(=O)c1ccc2nc(Cc3ccccc3)oc2c1	x	x	14%[10.9 µM]	x
COc1ccc(CNc2ncncc2-c2ccc(N(C)C)cc2)c(OC)c1	u	u	-10%	x
COc1ccc(F)cc1S(=O)(=O)n1cc(C)nc1-c1ccccc1	4%	7%	-25%	-53[25.6 µM]
COc1ccccc1N(C(=O)CNS(=O)(=O)c1ccccc1)C(C(=O)NCc1ccco1)C(C)C (centres undefined)	u	u	-13%	x
COc1ccc(NC(=O)CSc2cn(CC(=O)N3CCOCC3)c3ccccc23)cc1OC	x	x	-12%[10.9 µM]	x
COc1ccc(-c2cn3c(C)c(C(=O)NCCN4CCOCC4)sc3n2)cc1	0%	5%	-9%	x
Cc1ccccc1-n1nc(C)c2cc(C(=O)N3CCN(S(=O)(=O)c4ccc(F)cc4)CC3)sc21	10%	16µM*	-15%	-1
CC(c1ccco1)N(C(=O)c1ccc(Cl)s1)c1ccccn1 (centres undefined)	u	u	-16%	9
CCOc1ccc(NC(=O)c2ccc3c(c2)N(Cc2ccc(F)cc2)C(=O)CS3=O)cc1 (centres undefined)	-2%	-10%	-22%	x
COc1ccc(Cn2nnnc2C(CC(C)C)N2CCN(c3ccccc3)CC2)cc1 (centres undefined)	u	u	-22%	x
O=S(=O)(Nc1cccc(-c2ccc(N3CCCC3)nn2)c1)c1ccccc1C(F)(F)F	x	x	-11%[10.9 µM]	x
COc1ccc(-c2ccc(-c3noc(C)n3)c(OC)n2)cc1	21%	3.2µM*	-9%	9
COc1ccccc1-c1nnc2sc(COc3ccc(Cl)cc3Cl)nn12	u	u	-3%	x
CCOC(=O)c1cc(-c2ccccc2)n(CC(=O)NCc2ccccc2)c1C	x	x	-21%[10.9 µM]	x
CC(C)=NO[C@@H](C)CN1CCCc2nc(C)c(C)cc21	4%[11.4 µM]	-4%[11.4 µM]	x	x
Cc1ccccc1NC(=O)CSc1nnc(-c2ccoc2C)n1CCc1ccccc1	25%	10µM*	-16%	20
SMILES	HEK293 cAMP cs	TSHR agonist	Peg3 imprint	HEK293 cAMP cnt
COC(=O)[C@@]1(Cc2ccc(F)cc2)[C@H]2c3cc(C(=O)N4CCCC4)n(CCF)c3C[C@H]2CN1C(=O)c1ccccc1	u	u	2%	x
Cc1ccc(NC(=O)Cn2c(-c3cncs3)nc3ccccc32)c(Br)c1	x	x	17%[10.9 µM]	x
CCOc1ccc(NC(=O)c2ccc(NC(=O)CCS(=O)(=O)c3cccs3)cc2)cc1	x	x	-12%[10.9 µM]	x
Nc1ccc2c(c1)COc1ccccc1O2	-9%	-24%	-18%	-6[25.6 µM]
Cc1nnc(SCc2ccccc2Cl)c2cc3sccc3n12	x	x	-15%[10.9 µM]	x
Cc1cc(C)n(S(=O)(=O)c2cc(C(=O)O)c(Cl)cc2Cl)n1	15%	16µM*	-6%	5
Cn1cccc1Cc1nnc(SCC(=O)NCC2CCCO2)n1CCc1ccccc1 (centres undefined)	5%	1%	-11%	x
CCNc1ncc2nc(-c3cc(F)cc(F)c3)c(=O)n(Cc3cccs3)c2n1	1%	-5%	x	x
COC(=O)c1[nH]c2ccc(Cl)cc2c1NC(=O)CN1CCC(C(N)=O)CC1	16µM*	u	-9%	x
COc1ccc2nc3c(cc2c1)Cc1ccccc1-3	25µM*	u	-96%	x
Cc1ccc(C)c(N(C(=O)Cn2nnc(-c3cccs3)n2)C(C(=O)NC2CC2)c2ccc(C)o2)c1 (centres undefined)	28%	7.9µM*	-2%	u
COc1ccc(C2C(=O)N(C3CCCCCC3)CC(=O)N2Cc2ccccc2)cc1 (centres undefined)	x	x	-17%[10.9 µM]	x
